The text below walks through data of PubChem BioAssay (EPA / NIEHS).

Molecules are shown by their SMILES. Records with an inconclusive call do not appear. Activity calls are given as the source filed them. Rule for the calls: active = hit-call score of the fitted dose curve at least 0.9, where 1 is the maximum; inconclusive = response in the unintended direction; inactive = score below 0.9.

The assay in a line: CLD_ACTIN_6hr: CellzDirect (CLD) Gene Expression Assay for Baseline Control (Actin) at 6 hours (AID 2283676).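 Note: active means increased actin mRNA relative to DMSO vehicle.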 Here is the method:
CLD_6hr is a cell-based, multiplexed-readout assay that uses hepatocyte, a human liver primary cell, with measurements taken at 6 hours after chemical dosing in a 96-well plate.CLD_ACTIN_6hr is one of 16 assay component(s) measured or calculated from the CLD_6hr assay. It is designed to make measurements of mRNA induction, a form of inducible reporter, as detected with chemiluminescence signals by Quantitative Nuclease Protection Assay (qNPA) technology.Data from the assay component CLD_ACTIN_6hr was analyzed at the endpoint, CLD_ACTIN_6hr, in the positive analysis fitting direction relative to DMSO as the negative control and baseline of activity. Using a type of inducible reporter, gain-of-signal activity can be used to understand changes in the reporter gene as they relate to the gene ACTA1. Furthermore, this assay endpoint can be referred to as a secondary readout, because this assay has produced multiple assay endpoints where this one serves a background control function. To generalize the intended target to other relatable targets, this assay endpoint is annotated to the background measurement intended target family, where subfamily is baseline control.
Human hepatocyte cultures were treated daily for two consecutive days with fresh dosing solutions containing appropriate concentrations of the 320 ToxCast chemicals (chemical identities were blinded to CellzDirect and other ToxCast collaborators), vehicle control (0.2% DMSO), and positive control inducers as summarized in Table 1. Due to the large number of treatment groups and chemicals examined, the ToxCast chemicals were divided into two groups (spanning two independent cultures of hepatocytes from separate donor preparations (Hu778: ToxCast plates 1 and 2; Hu776: ToxCast plates 3 and 4). Each preparation of human hepatocyte cultures was treated with respective vehicle control, medium only control, set of six positive controls/reference chemicals for the five hepatic receptor pathways, and a subset of eight of the ToxCast chemicals (indoxacarb, pyrithiobac-sodium, norflurazon, cyhalofop-butyl, methomyl, thiram, acetochlor, and propiconazole). These replicate data, coupled with internal replicates designed within the blinded ToxCast chemical library, provided additional data to evaluate interindividual differences between hepatocyte preparations and their potential impact on chemical profiles.Cell morphology and integrity were evaluated using phase-contrast microscopy as an indicator of hepatocyte cell health (Tyson & Green, 1987). Cultures for each treatment group (i.e., media, vehicle [0.2% DMSO], positive control inducers [multiple concentrations], and the ToxCast chemicals [multiple concentrations]) were observed and cell morphology was assessed relative to vehicle control cultures at each harvest time point (0, 6, 24, or 48 h). […] Images were evaluated at the conclusion of the study to assess changes in cell integrity and account for the effects of chemical exposure on uncharacteristic changes in concentration-dependent gene expression profiles. The results from these determinations of apparent cytotoxicity were annotated (yes/no) alongside the corresponding qNPA data for reference.At the conclusion of each treatment period, hepatocyte cultures (96-well) were washed with 1 volume of HBSS, lysed by addition of 25 ul ArrayPlate lysis buffer (HTG, Tucson, AZ), and 70 ul/well of Denaturation Oil, denatured by incubation at 95C for 10 min, and frozen at approximately -70C until analysis by nuclease protection assay (qNPA) (Roberts et al., 2007). For qNPA analysis, cell lysates were thawed at 50C for approximately 30 min, qNPA probes were added, and samples were incubated at 95C for 10 min to begin the detection process by denaturing the target RNA, dissociating the duplexes and secondary structure hybridization. At the conclusion of the hybridization period, S1 nuclease reagent was added to each sample to digest all nonprotected nucleotides at 50C for 60-90 min. […]
With `COC(=O)N(C(=O)N1CO[C@@]2(C(=O)OC)Cc3cc(Cl)ccc3C2=N1)c1ccc(OC(F)(F)F)cc1`, the call was inactive. To `CC(C)N1C(=O)c2ccccc2NS1(=O)=O` belongs “inactive”; to `CCOP(=O)(OCC)Oc1nc(Cl)c(Cl)cc1Cl`, “inactive”; to `CCCC(=NOCC)C1=C(O)CC(CC(C)SCC)CC1=O` (stereo not given), “inactive”. To `CCCCOCN(C(=O)CCl)c1c(CC)cccc1CC` belongs “inactive”.

On to `COCC(C)N(C(=O)CCl)c1c(C)csc1C` (stereo not given), for which the call was inactive. To `O=C(Nc1ccccc1-c1ccc(Cl)cc1)c1cccnc1Cl` belongs “inactive”.

Turning to `CCCCC(O)(Cn1cncn1)c1ccc(Cl)cc1Cl` (stereo not given), the result was inactive. The value for `CSC(=O)c1c(C(F)F)nc(C(F)(F)F)c(C(=O)SC)c1CC(C)C` was “inactive”; that for `CS(=O)(=O)c1ccc(C(=O)C2C(=O)CCCC2=O)c([N+](=O)[O-])c1` was “inactive”; that for `CNC(=O)N(C)c1nnc(C(C)(C)C)s1` was “inactive”. For the compound `Cn1c(-c2ccccc2)cc(-c2ccccc2)[n+]1C`, the compound was classed as inactive. The value for `CCCCC(C#N)(Cn1cncn1)c1ccc(Cl)cc1` (stereo not given) was “inactive”; that for `CC1(C)C(C=C(Cl)Cl)C1C(=O)OC(C#N)c1cccc(Oc2ccccc2)c1` (stereo not given) was “inactive”; that for `CC(C)N1C(=O)N(c2ccccc2)CSC1=NC(C)(C)C` was “inactive”. In the case of `C=C(C)CN(CC)c1c([N+](=O)[O-])cc(C(F)(F)F)cc1[N+](=O)[O-]`, the compound was classed as inactive. `CC(C)Nc1nc(Cl)nc(NC(C)C)n1`: the outcome was inactive.

As for `Cc1ccc(N=CN(C)C=Nc2ccc(C)cc2C)c(C)c1`, the result was inactive. To `CCOc1nc(C(Cl)(Cl)Cl)ns1` belongs “inactive”; to `Clc1cccc(C(Cl)(Cl)Cl)n1`, “inactive”; to `COP(=O)(OC)O/C(C)=C/C(=O)N(C)C`, “inactive”.

Take `O=C1C2CC=CCC2C(=O)N1SC(Cl)(Cl)Cl` (stereo not given): the compound was classed as inactive. The value for `CO/N=C(/C1=NOCCO1)c1ccccc1Oc1ncnc(Oc2ccccc2Cl)c1F` was “inactive”. The value for `CCSC(=O)N1CCCCCC1` was “inactive”; that for `Cc1cnc(C2=NC(C)(C(C)C)C(=O)N2)c(C(=O)O)c1` (stereo not given) was “inactive”; that for `COC(=O)c1c(C(F)F)nc(C(F)(F)F)c(C2=NCCS2)c1CC(C)C` was “inactive”. The value for `CN=C=S` was “inactive”. Regarding `O=P(O)(O)CCCl`, the result was inactive. To `CS(=O)(=O)c1cc(C(F)(F)F)ccc1C(=O)c1cnoc1C1CC1` belongs “inactive”. To `CNC(=O)Oc1cccc2ccccc12` belongs “inactive”. To `COP(=S)(OC)Oc1ccc([N+](=O)[O-])c(C)c1` belongs “inactive”; to `CC(C)NC(=O)N1CC(=O)N(c2cc(Cl)cc(Cl)c2)C1=O`, “inactive”; to `CC1(C)CON(Cc2ccccc2Cl)C1=O`, “inactive”. As for `CCNP(=S)(OC)O/C(C)=C/C(=O)OC(C)C` (stereo not given), the compound was called inactive. To `COc1ccc(-c2ccccc2)cc1NNC(=O)OC(C)C` belongs “inactive”; to `Clc1nc(Cl)nc(Nc2ccccc2Cl)n1`, “inactive”; to `COCc1cnc(C2=NC(C)(C(C)C)C(=O)N2)c(C(=O)O)c1` (stereo not given), “inactive”. In the case of `COP(=S)(OC)SCn1nnc2ccccc2c1=O`, the result was inactive. Turning to `Nc1c(Cl)c(Cl)nc(C(=O)O)c1Cl`, the outcome was inactive. To `COC(=O)NS(=O)(=O)c1ccc(N)cc1` belongs “inactive”.
